Test results taken from the supplement of paper PMC13392028.
The full ranking holds about 4,100 sequences; the median of “RBNS R-value (6-mer enrichment in protein-bound RNA vs input library)” is about 0.99, and the highest 2% start at about 1.4. This excerpt belongs to a sample that is enriched for the highest values.

System: PfIESI-1 RRM domain (Plasmodium falciparum ortholog aa 875-1232, GST fusion)
Experiment: RBNS R-value (6-mer enrichment in protein-bound RNA vs input library) (ratio); higher = stronger binding preference; the methods of the paper give 50 / 100 / 500 nM protein instead
Procedure: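 RNA Bind-n-Seq: recombinant GST-tagged IESI-1 RRM domain was incubated at room temperature with a random 40-nt in vitro transcribed RNA library at 250, 500 or 1000 nM protein. Bound RNA was pulled down on glutathione beads and sequenced. R-value is the enrichment of each 6-mer in the bound RNA relative to the input library. Each 6-mer sits inside the random 40-mer context, not as an isolated oligo. Values are replicate 1 only.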

Sequence | RBNS R-value (protein concentration: 250 nM) | RBNS R-value (protein concentration: 500 nM) | RBNS R-value (protein concentration: 1000 nM)
CUGGGC | 1.06 | 0.987 | 1.04
UGCGAC | 1.06 | 1 | 1
UAUGCC | 0.946 | 0.891 | 0.903
CCAUGU | 0.923 | 0.903 | 0.916
UCUGCG | 0.996 | 0.968 | 1
GAAGAC | 1.14 | 1.17 | 1.15
CACCUC | 1.07 | 1 | 1.05
AAUGAU | 2.28 | 2.5 | 1.88
UUAGAA | 0.943 | 1.05 | 0.999
UACAAA | 0.828 | 0.904 | 0.843
CCUUUA | 0.814 | 0.763 | 0.779
UUUUGU | 0.909 | 0.927 | 0.922
GCCCUG | 1.19 | 1.1 | 1.14
AUGUGA | 1.15 | 1.26 | 1.14
GGCACA | 1.05 | 1.05 | 1.04
GACACC | 1.56 | 1.32 | 1.35
UGAUAU | 1.5 | 1.69 | 1.38
AAAUAA | 0.785 | 0.993 | 0.847
UGAUUU | 3 | 3.23 | 2.3
UACCGC | 0.938 | 0.867 | 0.916
GCAUGG | 0.998 | 0.987 | 1.04
ACUUGA | 1.42 | 1.46 | 1.34
CAUAAU | 0.76 | 0.795 | 0.73
CAGUAA | 0.864 | 0.913 | 0.866

Sequence | RBNS R-value (protein concentration: 250 nM) | RBNS R-value (protein concentration: 500 nM) | RBNS R-value (protein concentration: 1000 nM)
CACCCC | 1.3 | 1.16 | 1.24
GAGAAG | 1.33 | 1.36 | 1.29
UUCGAG | 1.1 | 1.12 | 1.14
CAUGAG | 1.06 | 1.07 | 1.07
CAUUUG | 1.03 | 1.08 | 1.04
UAGCUA | 0.902 | 0.926 | 0.903
CCAUGG | 1.07 | 1.01 | 1.07
CAGUCU | 0.933 | 0.914 | 0.963
AUCUGA | 1.24 | 1.3 | 1.19
UAUGAG | 0.911 | 0.958 | 0.958
GUGAUU | 1.83 | 2.01 | 1.61
UAAUCC | 0.907 | 0.864 | 0.872
GCCCGG | 1.38 | 1.2 | 1.31
UAGAUG | 1.1 | 1.17 | 1.07
GCCUGA | 1.45 | 1.4 | 1.32
CGAUCC | 1.08 | 1.01 | 1.06
UGAGAA | 1.33 | 1.39 | 1.34
CGCGAU | 1.17 | 1.15 | 1.13
UUUGAA | 0.988 | 1.05 | 1.05
GGGAUG | 1.12 | 1.08 | 1.09
CAUGAU | 2.24 | 2.42 | 1.85
AGAAAA | 1.27 | 1.48 | 1.35
CAUUCG | 1.02 | 0.992 | 1.04
GAGCGU | 0.994 | 0.96 | 0.986

Sequence | RBNS R-value (protein concentration: 250 nM) | RBNS R-value (protein concentration: 500 nM) | RBNS R-value (protein concentration: 1000 nM)
AUAUGA | 1.1 | 1.23 | 1.07
AUUAGU | 0.821 | 0.901 | 0.849
UCGGCU | 0.925 | 0.885 | 0.937
UGAGUG | 1.07 | 1.11 | 1.06
CGAUGC | 1.26 | 1.22 | 1.18
UUCUAC | 0.96 | 0.873 | 0.911
GAACUU | 0.955 | 0.971 | 0.985
GUCAAG | 0.874 | 0.904 | 0.946
UAUGUA | 0.792 | 0.805 | 0.771
CUCACC | 1.06 | 0.994 | 1.04
AGAGUG | 1.09 | 1.09 | 1.05
ACCUGG | 1.19 | 1.11 | 1.17
GUAAUU | 0.943 | 0.984 | 0.95
UAGAAU | 1.06 | 1.14 | 1.06
AAUUGU | 0.865 | 0.926 | 0.948
CUUAUA | 0.758 | 0.723 | 0.711
UGACAU | 1.14 | 1.14 | 1.12
UAUGUG | 0.854 | 0.869 | 0.848
UUUGAU | 2.39 | 2.62 | 1.95
UAUAGC | 0.876 | 0.87 | 0.833
AAAGCU | 0.98 | 1.05 | 1.03
AUGAUC | 1.38 | 1.42 | 1.24
GAGUCA | 0.969 | 0.989 | 0.99
GAUGAG | 1.61 | 1.68 | 1.43

Sequence | RBNS R-value (protein concentration: 250 nM) | RBNS R-value (protein concentration: 500 nM) | RBNS R-value (protein concentration: 1000 nM)
CAACUU | 0.893 | 0.889 | 0.886
CCUGAU | 1.99 | 2.08 | 1.66
AAAAUA | 0.851 | 1.05 | 0.927
CGAGAG | 1.29 | 1.22 | 1.27
GCACUA | 0.903 | 0.86 | 0.892
UUAUAA | 0.747 | 0.809 | 0.749
UCCACU | 0.991 | 0.933 | 0.95
CCUCCG | 1.07 | 1.01 | 1.07
UCUGAU | 1.88 | 1.98 | 1.58
CUUGAA | 1.1 | 1.09 | 1.1
CCCAGA | 1.39 | 1.32 | 1.3
CCGGGU | 1.19 | 1.08 | 1.17
AAAAAG | 1.2 | 1.37 | 1.29
GAUGUC | 1.37 | 1.39 | 1.29
GGGAGU | 1.1 | 1.05 | 1.09
AAGCGC | 1.03 | 1.06 | 1.04
UUGAUG | 2.95 | 3.14 | 2.32
CAGAGA | 1.28 | 1.31 | 1.3
AACAGG | 0.999 | 1.07 | 1.06
CAUUAA | 0.748 | 0.797 | 0.751
AGUGAA | 0.981 | 1.04 | 1.05
AGAUAG | 0.998 | 1.07 | 1.04
